This is an account of results in PubChem BioAssay (NCATS).

The structures appear in SMILES notation. “And” between values parts separate entries of the source, which are not always exact repeats. Equal values may be shown once. Inconclusive results are not listed. Where a call stands in place of a potency, no number is given. The source made the active and inactive calls. Calls follow the shape of the dose curve; as a rule, active = well fitted curve in the direction sought with a large enough effect; inconclusive = small, poorly fitted or top-dose-only effect, or another doubt; inactive = no such curve, though single readings can be large; an effect the other way counts as inactive or inconclusive.
Potency is read from the fitted curve at half-maximal effect.

For one assay, the system named is Zika virus NS2B-NS3 protease (unlinked). Put plainly: Optimization of GU AMC qHTS for Zika virus inhibitors: Unlinked NS2B-NS3 protease assay (AID 1347151). Also: nearly all actives have a fitted effect of over 80% in size. The following applies: recombinant ZIKV NS2B-NS3 protease, fluorogenic AMC substrate; series mostly up to 52.5 µM. An outline of the steps: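 Unlinked protease (25 nM final); buffer 10 mM Tris-HCl pH 8.0 + 0.01% Tween 20; AMC substrate; 15 min RT, dark; Δfluorescence normalized to no-inhibitor/no-enzyme controls; 4-parameter Hill fit.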
As for `CS(=O)(=O)Nc1ccc([N+](=O)[O-])cc1Oc1ccccc1`, the Potency result is “inactive”.

For the compound `OCCN(CCO)c1nc(N2CCCCC2)c2nc(N(CCO)CCO)nc(N3CCCCC3)c2n1`, the Potency was 26.7 µM (active).

Take `COc1cc2c(c(OC)c1OC)-c1ccc(OC)c(=O)cc1[C@@H](NC(C)=O)CC2`: the Potency result is “inactive”.

For `CC(C)Cc1ccc(C(C)C(=O)O)cc1` (stereo unspecified), the Potency entry was “inactive”.

Take `CC(=O)OCC(CCn1cnc2cnc(N)nc21)COC(C)=O`: the Potency is 26.7 µM (active).

Consider `Cc1cnc(C(=O)NCCc2ccc(S(=O)(=O)NC(=O)NC3CCCCC3)cc2)cn1`, for which the Potency result was “inactive”.

`CC1COc2c(N3CCN(C)CC3)c(F)cc3c(=O)c(C(=O)O)cn1c23` (stereo unspecified): the Potency is 15 µM (active).

For the compound `COC(=O)Nc1nc2ccc(C(=O)c3cccs3)cc2[nH]1`, the Potency entry is “inactive”.

Take `CC#C[C@]1(O)CC[C@H]2[C@@H]3CCC4=CC(=O)CCC4=C3[C@@H](c3ccc(N(C)C)cc3)C[C@@]21C`: the Potency result is “inactive”.

For the compound `Clc1ccc2c(c1)C(N1CCNCC1)=Nc1ccccc1O2`, the Potency entry is “inactive”.

For `NC12CC3CC(CC(C3)C1)C2`, the Potency entry was “inactive”.

`CN1CCN(CCCN2c3ccccc3Sc3ccc(Cl)cc32)CC1`: the Potency result is “inactive”.

As for `NC(=O)NO`, the Potency entry is “inactive”.

Regarding `CCN1CCCC1CNC(=O)c1cc(S(=O)(=O)CC)c(N)cc1OC` (stereo unspecified), the Potency result is “inactive”.

On to `CC[C@@]1(O)C(=O)OCc2c1cc1n(c2=O)Cc2cc3c(CN(C)C)c(O)ccc3nc2-1`, for which the Potency entry was “inactive”.

Turning to `O=C(Nc1ccc([N+](=O)[O-])cc1Cl)c1cc(Cl)ccc1O`, the Potency result is “inactive”.

In the case of `O=C1Cc2cc(CCN3CCN(c4nsc5ccccc45)CC3)c(Cl)cc2N1`, the Potency was 26.7 µM (active).

Take `Cc1cc(C(C)(C)C)c(O)c(C)c1CC1=NCCN1`: the Potency entry was “inactive”.

For the compound `CC(C)NCC(O)c1ccc(O)c(O)c1` (stereo unspecified), the Potency entry is “inactive”.

In the case of `CCOC(=O)Nc1ccc(NCc2ccc(F)cc2)nc1N`, the Potency was 23.8 µM (active).

Take `CC(C)C(=O)Nc1ccc([N+](=O)[O-])c(C(F)(F)F)c1`: the Potency entry is “inactive”.

For the compound `CN(Cc1cnc2nc(N)nc(N)c2n1)c1ccc(C(=O)N[C@@H](CCC(=O)O)C(=O)O)cc1`, the Potency is 21.2 µM (active).

For the compound `CC(CCc1ccc(O)cc1)NCCc1ccc(O)c(O)c1` (stereo unspecified), the Potency entry was “inactive”.

For `COc1cc2nc(N3CCN(C(=O)c4ccco4)CC3)nc(N)c2cc1OC`, the Potency is 26.7 µM (active).

For the compound `O=C1c2c(O)ccc(O)c2C(=O)c2c(NCCNCCO)ccc(NCCNCCO)c21`, the Potency result was “inactive”.

With `O=c1c(O)c(-c2ccc(O)c(O)c2)oc2cc(O)cc(O)c12`, the Potency is 2.12 µM (active).

Take `CCC1(c2ccccc2)C(=O)NCNC1=O`: the Potency result was “inactive”.

In the case of `Cc1ccc(-c2cc(C(F)(F)F)nn2-c2ccc(S(N)(=O)=O)cc2)cc1`, the Potency entry is “inactive”.

Consider `Clc1ccc2nsnc2c1NC1=NCCN1`, for which the Potency entry is “inactive”.

In a further assay the test system is Zika virus NS2B-NS3 protease (linked construct). Nature of the assay: Confirmatory screen NINDS AMC qHTS for Zika virus inhibitors (AID 1347152). Also: nearly all actives have a fitted effect of over 70% in size. As to conditions: Purified linked NS2B-NS3, AMC substrate fluorescence; series mostly up to 56.6 µM. In outline: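 Enzyme (1 nM, linked construct) was preincubated with compound for 15 minutes at room temperature in 10 mM Tris-HCl pH 8.0 with 0.01% Tween 20. Bz-Nle-Lys-Arg-Arg-AMC was then added to 10 microM, and AMC fluorescence was recorded immediately and after 15 minutes.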
Consider `CC(C)(C)C(=O)Oc1ccc(S(=O)(=O)Nc2ccccc2C(=O)NCC(=O)O)cc1`, for which the Potency result is “inactive”.

Turning to `Cc1cnc(C(=O)NCCc2ccc(S(=O)(=O)NC(=O)NC3CCCCC3)cc2)cn1`, the Potency result is “inactive”.

On to `CC1COc2c(N3CCN(C)CC3)c(F)cc3c(=O)c(C(=O)O)cn1c23` (stereo unspecified), for which the Potency is 24.1 µM (active) and 27.1 µM (active).

Turning to `O=C1Cc2cc(CCN3CCN(c4nsc5ccccc45)CC3)c(Cl)cc2N1`, the Potency is 34.1 µM (active).

As for `CCOC(=O)Nc1ccc(NCc2ccc(F)cc2)nc1N`, the Potency entry is “inactive”.

Take `COc1cc2nc(N3CCN(C(=O)c4ccco4)CC3)nc(N)c2cc1OC`: the Potency is 10.5 µM (active).

For a further assay, the system named is Zika virus NS2B-NS3 protease (unlinked complex). Nature of the assay: Confirmatory screen GU AMC qHTS for Zika virus inhibitors (AID 1347153). Also: nearly all actives have a fitted effect of over 70% in size.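 As to potency: enzyme at 25 nM with substrate at 10 µM below its Km of 18.3 µM.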 As to conditions: Recombinant NS2B-NS3 protease, AMC substrate fluorescence; series mostly up to 57.1 µM. An outline of the steps:
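Noncovalent NS2B hydrophilic domain/NS3 protease complex (25 nM) in 10 mM Tris-HCl pH 8.0, 0.01% Tween 20 was preincubated 15 min at room temperature with compounds. Then 10 µM AMC substrate (Km 18.3 µM) was added; fluorescence was read over 15 min and fitted to a 4-parameter Hill equation.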
In the case of `CC(C)(C)C(=O)Oc1ccc(S(=O)(=O)Nc2ccccc2C(=O)NCC(=O)O)cc1`, the Potency entry is “inactive”.

For the compound `Cc1cnc(C(=O)NCCc2ccc(S(=O)(=O)NC(=O)NC3CCCCC3)cc2)cn1`, the Potency entry is “inactive”.

With `CC1COc2c(N3CCN(C)CC3)c(F)cc3c(=O)c(C(=O)O)cn1c23` (stereo unspecified), the Potency is 27.1 µM (active).

`CCOC(=O)Nc1ccc(NCc2ccc(F)cc2)nc1N`: the Potency result was “inactive”.

Take `CN(Cc1cnc2nc(N)nc(N)c2n1)c1ccc(C(=O)N[C@@H](CCC(=O)O)C(=O)O)cc1`: the Potency entry was “inactive”.

A further assay deals with Zika virus NS2B-NS3 protease. Put plainly: Primary screen GU AMC qHTS for Zika virus inhibitors (AID 1347154). Also: nearly all actives have a fitted effect of over 70% in size. The following applies: Zika NS2B-NS3 unlinked protease, AMC fluorogenic substrate; series mostly up to 54.1 µM. In outline: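 Fluorogenic AMC-substrate cleavage by noncovalent NS2B-NS3 protease complex (25 nM, pH 8.0 Tris buffer with Tween 20) followed for 15 minutes at room temperature (~20% conversion). Percent inhibition from ex340/em450 signal change, fitted by 4-parameter Hill equation.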
In the case of `CS(=O)(=O)Nc1ccc([N+](=O)[O-])cc1Oc1ccccc1`, the Potency entry was “inactive”.

In the case of `COc1cc2c(c(OC)c1OC)-c1ccc(OC)c(=O)cc1[C@@H](NC(C)=O)CC2`, the Potency entry was “inactive”.

As for `CC(C)Cc1ccc(C(C)C(=O)O)cc1` (stereo unspecified), the Potency result is “inactive”.

As to `CC(C)(C)C(=O)Oc1ccc(S(=O)(=O)Nc2ccccc2C(=O)NCC(=O)O)cc1`, the Potency entry was “inactive”.

`CCCCc1oc2ccccc2c1C(=O)c1cc(I)c(OCCN(CC)CC)c(I)c1`: the Potency entry was “inactive”.

For the compound `CC1COc2c(N3CCN(C)CC3)c(F)cc3c(=O)c(C(=O)O)cn1c23` (stereo unspecified), the Potency was 28.7 µM (active) and 24.1 µM (active).

With `COC(=O)Nc1nc2ccc(C(=O)c3cccs3)cc2[nH]1`, the Potency result was “inactive”.

Consider `CC#C[C@]1(O)CC[C@H]2[C@@H]3CCC4=CC(=O)CCC4=C3[C@@H](c3ccc(N(C)C)cc3)C[C@@]21C`, for which the Potency result is “inactive”.

Turning to `Clc1ccc(C(c2ccccc2Cl)C(Cl)Cl)cc1` (stereo unspecified), the Potency entry was “inactive”.

For `Clc1ccc2c(c1)C(N1CCNCC1)=Nc1ccccc1O2`, the Potency result was “inactive”.

Take `NC12CC3CC(CC(C3)C1)C2`: the Potency result was “inactive”.

On to `CN1CCN(CCCN2c3ccccc3Sc3ccc(Cl)cc32)CC1`, for which the Potency result is “inactive”.

`NC(=O)NO`: the Potency result was “inactive”.

On to `CCN1CCCC1CNC(=O)c1cc(S(=O)(=O)CC)c(N)cc1OC` (stereo unspecified), for which the Potency result was “inactive”.

`CC[C@@]1(O)C(=O)OCc2c1cc1n(c2=O)Cc2cc3c(CN(C)C)c(O)ccc3nc2-1`: the Potency result was “inactive”.

In the case of `O=C(Nc1ccc([N+](=O)[O-])cc1Cl)c1cc(Cl)ccc1O`, the Potency result is “inactive”.

Take `O=C1Cc2cc(CCN3CCN(c4nsc5ccccc45)CC3)c(Cl)cc2N1`: the Potency result was “inactive”.

In the case of `Cc1cc(C(C)(C)C)c(O)c(C)c1CC1=NCCN1`, the Potency entry is “inactive”.

As to `CC(C)NCC(O)c1ccc(O)c(O)c1` (stereo unspecified), the Potency entry is “inactive”.

With `CC(C)C(=O)Nc1ccc([N+](=O)[O-])c(C(F)(F)F)c1`, the Potency entry is “inactive”.

For `CC(CCc1ccc(O)cc1)NCCc1ccc(O)c(O)c1` (stereo unspecified), the Potency result was “inactive”.

On to `O=C1c2c(O)ccc(O)c2C(=O)c2c(NCCNCCO)ccc(NCCNCCO)c21`, for which the Potency result was “inactive”.

As to `O=c1c(O)c(-c2ccc(O)c(O)c2)oc2cc(O)cc(O)c12`, the Potency result was “inactive”.

`CCC1(c2ccccc2)C(=O)NCNC1=O`: the Potency entry is “inactive”.

As to `Cc1ccc(-c2cc(C(F)(F)F)nn2-c2ccc(S(N)(=O)=O)cc2)cc1`, the Potency entry is “inactive”.

As to `Clc1ccc2nsnc2c1NC1=NCCN1`, the Potency result was “inactive”.
